Test results published in the supplement of paper PMC10127200.
“And” between values parts separate entries of the source, which are not always exact repeats. Equal entries are not always repeated. Structures can show the parent of a compound that is named as a salt.

Assays:
Assay in all cases: Euclidean distance of Cell Painting phenotypic profile (signed KS, 77 features) to DMSO centroid (dimensionless distance); 5 or 10 uM (library dependent); higher = stronger phenotypic change vs DMSO (phenoactivity)
Settings in all cases: 48 h
786-O = test system: 786-O
Outline: (§1)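 Five cancer lines, together with a healthy fibroblast line, received library compounds for 48 h at a library-dependent 10 or 5 uM and 0.1% DMSO final. Harmony then derived 77 features from confocal 20X images (9 fields/well) of the stained cells, scoring each as a signed Kolmogorov-Smirnov statistic against same-plate vehicle wells. After plate-position correction, correlation weighting and replicate averaging at the top dose, phenoactivity was taken as each profile's Euclidean distance to the median vehicle profile.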

A549 = test system: A549
Outline: as §1

DU145 = test system: DU145
Outline: as §1

FB = test system: FB
Outline: as §1

HEPG2 = test system: HEPG2
Outline: as §1

OVCAR4 = test system: OVCAR4
Outline: as §1

Compound	Euclidean distance (786-O)	Euclidean distance (A549)	Euclidean distance (DU145)	Euclidean distance (FB)	Euclidean distance (HEPG2)	Euclidean distance (OVCAR4)
CO[C@H]1C(=O)[C@]2(C)[C@@H](OC)C[C@H]3OC[C@@]3(OC(C)=O)[C@H]2[C@H](OC(=O)c2ccccc2)[C@]2(O)C[C@H](OC(=O)[C@H](O)[C@@H](NC(=O)OC(C)(C)C)c3ccccc3)C(C)=C1C2(C)C [Cabazitaxel]	3.68	3.16	3.88	2.6	1.97	2.5
COC(=O)/C=C/C(=O)OCCN1C(=O)CCC1=O [Diroximel Fumarete]	0.82	0.396	1.17	1.24	0.611	0.814
CC(=O)/N=c1/sc(S(N)(=O)=O)nn1C [Methazolamide]	1.32	0.988	0.818	0.885	0.858	1.5
CC[C@H]1OC(=O)C[C@@H](O)[C@H](C)[C@@H](O[C@@H]2O[C@H](C)[C@@H](O[C@H]3C[C@@](C)(O)[C@@H](O)[C@H](C)O3)[C@H](N(C)C)[C@H]2O)[C@@H](CC=O)C[C@@H](C)C(=O)/C=C/C(C)=C/[C@@H]1CO[C@@H]1O[C@H](C)[C@@H](O)[C@@H](OC)[C@H]1OC [Tylosin]	0.535	1.08	0.612	0.794	0.42	0.917
Cc1cccc(-c2[nH]c(C(C)(C)C)nc2-c2ccc3nccnc3c2)n1	1.56	1.18	0.741	0.884	1.48	0.948
CC(=O)Nc1ncc([N+](=O)[O-])s1 [Nithiamide]	0.999	0.607	0.822	0.606	2.08	0.885
CC(C)CN(C[C@@H](OP(=O)(O)O)[C@H](Cc1ccccc1)NC(=O)O[C@H]1CCOC1)S(=O)(=O)c1ccc(N)cc1 [Fosamprenavir calcium salt]	1.44	0.901	1.21	0.737	0.527	1.41
CCN(CC)Cc1cc(Nc2ccnc3cc(Cl)ccc23)ccc1O [Amodiaquine hydrochloride]	2.94	2.7	1.67	3.45	2.69	2.51
O=c1c(-n2ccnn2)c[nH]n1-c1cc(N2CCOCC2)ncn1 [Molidustat (BAY 85-3934)]	1.15	0.806	1.01	1.09	0.627	1.19
CCN1/C(=C/C(C)=O)Sc2ccc(OC)cc21	0.422	0.711	1.03	0.64	1.98	0.872
CN1C(=O)OC(C)(C)C1=O [Trimethadione]	0.978	1.26	0.732	0.717	0.658	0.721
Cc1ccc(NC(=O)c2ccc(CN3CCN(C)CC3)cc2)cc1Nc1nccc(-c2cccnc2)n1 [Imatinib (STI571)]	1.85	1.68	1.9	2.04	1.78	1.48
Cc1cc(Nc2ncnc3ccc(-c4ccc(CNCCS(C)(=O)=O)o4)cc23)ccc1Oc1ccn2ncnc2c1 [HER2-Inhibitor-1]	1.06	0.771	1.08	1.37	1.3	1.22
CN1C2CCCC1CC(NC(=O)c1nn(C)c3ccccc13)C2 (stereo unspecified) [Granisetron HCl]	1.32	0.903	1.37	1.04	1.27	1
COc1cnc(NS(=O)(=O)c2ccc(N)cc2)nc1 [Sulfameter]	1.33	1.11	0.768	1.28	1.49	1.5
CO[C@H]1C[C@@H]2CC[C@@H](C)[C@@](O)(O2)C(=O)C(=O)N2CCCC[C@H]2C(=O)O[C@H]([C@H](C)C[C@@H]2CC[C@@H](OCCO)[C@H](OC)C2)CC(=O)[C@H](C)/C=C(\C)[C@@H](O)[C@@H](OC)C(=O)[C@H](C)C[C@H](C)/C=C/C=C/C=C/1C [Everolimus (RAD001)]	2.45	1.83	2.74	3.19	1.73	1.9
CCCCCOc1ccccc1/C(=C\SC)n1ccnc1 [Neticonazole Hydrochloride]	1.28	1.44	0.848	0.825	1.31	1.05
C=CC[N+]1([C@H]2C[C@H]3[C@@H]4CC[C@H]5C[C@H](O)[C@@H](N6CCOCC6)C[C@]5(C)[C@H]4CC[C@]3(C)[C@H]2OC(C)=O)CCCC1 [Rocuronium Bromide]	1.59	1.12	1.92	1.08	0.685	1.25
Nc1ncnc2c1ncn2C1OC(COP(=O)(O)O)C(O)C1O (stereo unspecified) [Adenosine 5'-monophosphate monohydrate]	0.685	0.894	0.9	0.831	0.601	1.27
CC(C)(C)C(=O)OCOP(=O)(COCCn1cnc2c(N)ncnc21)OCOC(=O)C(C)(C)C [Adefovir Dipivoxil]	2.81	2.71	2.07	2.73	3.97	3.18
CN(C)C[C@@H]1CCn2cc(c3ccccc32)C2=C(C(=O)NC2=O)c2cn(c3ccccc23)CCO1	3.81	3.95	4.1	3.89	3.22	4.42
Cn1cc(/C=C/C(=O)c2cccc(F)c2)cc1/C=C/C(=O)NO	1.27	1.61	0.756	1.27	0.359	0.539
C[C@@H]1CCN(C(=O)CC#N)C[C@@H]1N(C)c1ncnc2[nH]ccc12	0.925 and 0.548	0.553 and 0.511	1.04 and 0.639	0.618 and 0.551	0.886 and 0.785	0.908 and 0.677

Compound	Euclidean distance (786-O)	Euclidean distance (A549)	Euclidean distance (DU145)	Euclidean distance (FB)	Euclidean distance (HEPG2)	Euclidean distance (OVCAR4)
C=CCCCCCCCCC(=O)[O-].C=CCCCCCCCCC(=O)[O-].[Zn+2] [Zinc Undecylenate]	1.22	2.06	1.09	1.1	0.358	1.9
O=C(Nc1cccc(Cl)c1)Nc1ncc(CCNc2ncnc3ccsc23)s1 [SNS-314 Mesylate]	1.07	1.84	0.974	1.73	0.589	1
CCN1C(=O)NC(c2ccccc2)C1=O (stereo unspecified) [Ethotoin]	0.868	0.725	0.615	0.863	0.528	1.28
COc1ccc(-c2cnc3c(-c4cccc5ncccc45)cnn3c2)cc1	0.556	0.926	1.07	0.678	0.785	0.818
C=C1C(=O)[C@]23[C@H](O)[C@H]1CC[C@H]2[C@@]12CO[C@]3(O)[C@@H](O)[C@@H]1C(C)(C)CC[C@@H]2O [Oridonin]	1.57	1.32	1.1	1.01	1.03	1.33
CCCc1nc(C(C)(C)O)c(C(=O)OCc2oc(=O)oc2C)n1Cc1ccc(-c2ccccc2-c2nnn[nH]2)cc1 [Olmesartan Medoxomil]	2.78	2.49	2.38	3.38	3.32	3.28
C[C@H]1O[C@@H](O[C@H]2CC[C@@]3(C)[C@@H](CC[C@]4(C)[C@@H]3C=C[C@]35OC[C@@]6(CCC(C)(C)C[C@H]63)[C@@H](O)C[C@]54C)[C@]2(C)CO)[C@H](O)[C@@H](O[C@@H]2O[C@H](CO)[C@@H](O)[C@H](O)[C@H]2O)[C@H]1O [Saikosaponin A]	1.06	2.42	2.17	1.52	0.854	2.14
C[C@H](Nc1ncnc2[nH]cnc12)c1cc2ccc(F)cc2nc1-c1ccccn1	0.651	0.745	1.41	1.61	1.01	1.19
Cc1ccc(Nc2c(F)cccc2Cl)c(CC(=O)O)c1 [Lumiracoxib]	1.54	0.989	0.9	1.33	0.549	1.36
CC1(C)O[C@@H]2C[C@H]3[C@@H]4CCC5=CC(=O)CC[C@]5(C)[C@@]4(F)[C@@H](O)C[C@]3(C)[C@]2(C(=O)CCl)O1 [Halcinonide]	1.46	2.25	2.18	2	0.493	1.78
CC(=O)OCC1=C(C(=O)O)N2C(=O)[C@@H](NC(=O)CSC(=NC(C)C)NC(C)C)[C@H]2SC1 [Cefathiamidine]	1.48	0.7	1.41	0.888	0.62	1.82
C=CC(=O)Nc1cccc(Nc2nc(Nc3ccc(N4CCN(C(C)=O)CC4)cc3OC)ncc2C(F)(F)F)c1	1.04	0.866	0.799	1.01	0.62	0.883
CC(=O)N(O)CCCCCNC(=O)CCC(=O)N(O)CCCCCNC(=O)CCC(=O)N(O)CCCCCN [Deferoxamine mesylate]	2.45	2.58	6.88	2.61	2.02	2.86
N=C(N)N [Guanidine HCl]	0.653	0.962	0.525	0.612	0.512	0.648
CCn1c2ccccc2c2cc(Nc3ccnc(NCCCN4CCOCC4)n3)ccc21	3.23	2.84	1.12	2.94	2.27	1.98
O=c1cc(-c2ccc(O)cc2)oc2cc(O)cc(O)c12 [Apigenin]	1.18	0.946	1.17	1.39	1.73	1.32
CCCCCCNC(=O)n1cc(F)c(=O)[nH]c1=O [Carmofur]	2.44	2.89	1.27	2.91	2.49	2.82
COc1ccc(-c2cc3c(C)nc(N)nc3n([C@H]3CC[C@H](OCCO)CC3)c2=O)cn1	4.94	3.33	2.31	4.31	2.12	3.03
CN(C)CCCN1c2ccccc2Sc2ccccc21 [Promazine hydrochloride]	1.46	0.965	2.09	1.9	2.01	1.58
Nc1ccc(S(=O)(=O)Nc2ncccn2)cc1 [Sulfadiazine]	1.39	0.735	1.5	1.03	2.25	1.43
O=C1Nc2ccccc2C1=O [Isatin]	0.739	1.21	1.26	1.29	1.03	1.39
COc1cc2c(cc1OC)[C@@H](Cc1cc(OC)c(OC)c(OC)c1)[N+](C)(CCCOC(=O)CC/C=C/CCC(=O)OCCC[N+]1(C)CCc3cc(OC)c(OC)cc3[C@H]1Cc1cc(OC)c(OC)c(OC)c1)CC2 (stereo partly specified) [Mivacurium chloride]	0.861	1	0.929	1.3	0.442	1.25
O=C(O)/C=C/c1ccc(Cn2ccnc2)cc1 [Ozagrel]	1.04	0.773	1.51	0.921	0.736	1.43
